High-throughput results (PubChem BioAssay)
TSHR antagonist – Antagonists of the Thyroid Stimulating Hormone Receptor: HTS campaign. Thyrotropin receptor (Homo sapiens), P16473. TSHR-expressing cells, TSH-stimulated cAMP HTRF, 2 h; hits give low values. activity change, negative = inhibition, % at 11.5 µM. 330,000 tested, 0.2% active;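 active = activity change below a set negative limit, meaning inhibition stronger than a set level, cut at about -70% in these data; inconclusive = activity change between two set negative limits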; also: % is scaled to controls: 0 for no effect and ±100 for the full control effect
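Freshly harvested TSHR cells receive pin-tooled compound, then EC80 TSH at 4nM final. After 2 hours at 37 deg C, antibody in lysis buffer and cAMP-d2 are added; 30 minutes at ambient temperature precede the HTRF read.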
EPAC2 antagonist – qHTS for Antagonist of cAMP-regulated guanine nucleotide exchange factor 2 (EPAC2): primary screen; 360,000 tested, 0.18% active; Potency, µM (doses to about 114 µM), for the others: top-dose activity, negative = inhibition, usual class: inhibitors; Rap guanine nucleotide exchange factor 4 (Homo sapiens), Q8WZA2; EPAC2 GEF exchange of Rap1B-BODIPY-GDP, fluorescence; also: potency is read from the fitted curve at half-maximal effect; % is scaled to controls: 0 for no effect and ±100 for the full control effect; nearly all actives have a fitted effect of over 45% in size
PTHR1 agonist – qHTS for PTHR1 Agonists: Primary Screen. Parathyroid hormone/parathyroid hormone-related peptide receptor (Homo sapiens), Q03431. HEK293 GP2 PTHR1 cells, GloSensor cAMP luminescence, 1 h. Potency, µM (doses to about 115 µM), for inactives: at the top dose activation, hits mostly activators. 410,000 tested, 0.075% active. AID 743266, 2014; also: potency is read from the fitted curve at half-maximal effect; nearly all actives have a fitted effect of over 55% in size
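HEK-293-derived GP2 cells expressing PTHR1 and a GloSensor cAMP reporter, 3,000/well, plated overnight, given luciferin plus IBMX (each 0.5 mM as added) for 1 h at 37 °C, then compound for 1 h at 37 °C. Luminescence was read after 15 min at room temperature.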
EPAC1 antag – qHTS for Antagonist of cAMP-regulated guanine nucleotide exchange factor 3 (EPAC1): primary screen; AID 720709, 2013; EPAC1 GEF assay, Rap1b-BODIPY-GDP exchange fluorescence; Rap guanine nucleotide exchange factor 3 (Homo sapiens), O95398; Potency, µM (highest dose often 115 µM), for the others: at the top dose activity change, negative = inhibition, most hits filed as inhibitors; 360,000 tested, 0.14% active;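 also: potency is read from the fitted curve at half-maximal effect; plate controls were vehicle for no effect and positive control for full effect; nearly all actives have a fitted effect of over 50% in size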
EPAC2 ag – qHTS for Agonist of cAMP-regulated guanine nucleotide exchange factor 4 (EPAC2): primary screen | 360,000 tested, 0.079% active | EPAC2 activation, biochemical qHTS; response scale: 100% = 6.5 mM cAMP response | AID 720711, 2013 | Potency, µM (series often up to 154 µM), inactives show top-dose activation, hits mostly activators; also: potency is read from the fitted curve at half-maximal effect; nearly all actives have a fitted effect of over 50% in size
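Setup: EPAC2 100 nM, labeled Rap1B complex 250 nM, free GDP 50 uM. Compound titrations pinned in, brief spin, 5 min room temperature incubation. Kinetic fluorescence read over 30 min, normalized to 6.5 mM cAMP.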
EPAC1 agonist – qHTS for Agonist of cAMP-regulated guanine nucleotide exchange factor 3 (EPAC1): primary screen; Rap guanine nucleotide exchange factor 3 (Homo sapiens), O95398; EPAC1 agonist qHTS, biochemical assay; response scale: 100% = response to 6.5 mM cAMP; Potency, µM (top dose mostly 154 µM), for the others: top-dose activation, hits mostly activators; 360,000 tested, 0.073% active; AID 720707, 2013; also: potency is read from the fitted curve at half-maximal effect; nearly all actives have a fitted effect of over 60% in size
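Normalized to 6.5 mM cAMP, activity reflects EPAC1-catalysed release of BODIPY-GDP from Rap1B, followed kinetically over 30 min at 480 nm excitation, 540 nm emission. Reaction contained 100 nM EPAC1, 250 nM Rap1B-BODIPY-GDP, 50 uM GDP.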
* marks the source's active call; other numbers are inactive results; ! = not active in a repeat; [ ] = dose if it differs, or a comment. Sampled rows, rich in hits. Any-hit rate of the full collection: about 0.5%. Unless noted, calls follow the shape of the dose curve; as a rule, active = well fitted curve in the direction sought with a large enough effect; inconclusive = small, poorly fitted or top-dose-only effect, or another doubt; inactive = no such curve, though single readings can be large; an effect the other way counts as inactive or inconclusive.

What do the screens show for `CC(C)(C)c1cc2nc3c(c(=O)n2[nH]1)CN(Cc1ccccc1)C3=O`?
TSHR antagonist: -79*; EPAC2 antagonist: 4%; PTHR1 agonist: -3%; EPAC1 antag: -1%; EPAC2 ag: 1%; EPAC1 agonist: 9%

What do the screens show for `Cc1ccc(NC(=O)COc2cccc(/C=C3\SC(=S)N(CCC(=O)O)C3=O)c2)cc1Cl`?
TSHR antagonist: 10; EPAC2 antagonist: 34%; PTHR1 agonist: -26%; EPAC1 antag: 50µM*; EPAC2 ag: -8%; EPAC1 agonist: inconclusive

How did O=C(NC1CCCC1)C1CCN(C(=O)c2ccccc2Cl)CC1 do in these assays?
TSHR antagonist: -12; EPAC2 antagonist: 1%; PTHR1 agonist: inactive; EPAC1 antag: -15%; EPAC2 ag: 3%; EPAC1 agonist: 8%

What do the screens show for `CC(=O)Nc1cccc(-c2ccnc3c2CC(C(=O)Nc2ccc(Cl)cc2)O3)c1` (stereo not drawn)?
EPAC2 antagonist: -5%; PTHR1 agonist: -31%; EPAC1 antag: -1%; EPAC2 ag: 8%; EPAC1 agonist: -8%

How did CCCN1C(=O)c2ccccc2NC1c1ccc(OC)cc1OC (stereo not drawn) do in these assays?
TSHR antagonist: 14; EPAC2 antagonist: 32µM*; PTHR1 agonist: 12%[57.5 µM]; EPAC1 antag: -12%; EPAC2 ag: 3%; EPAC1 agonist: 8%

How did N=C1SC(c2ccccc2)C(=O)N1c1ncc(Cc2ccccc2Cl)s1 (stereo not drawn) do in these assays?
TSHR antagonist: -40; EPAC2 antagonist: -2%; PTHR1 agonist: -10%; EPAC1 antag: 71µM*; EPAC2 ag: -1%; EPAC1 agonist: -11%

How did CCCCN(CCCC)c1ncnc2nc[nH]c12 do in these assays?
TSHR antagonist: -27; EPAC2 antagonist: -18%; PTHR1 agonist: inactive; EPAC1 antag: -11%; EPAC2 ag: 2%; EPAC1 agonist: -7%

How did Cc1ccccc1NC1=C/C(=N\S(=O)(=O)c2cccs2)c2ccccc2C1=O do in these assays?
TSHR antagonist: -50; EPAC2 antagonist: -7%; PTHR1 agonist: -15%[57.5 µM]; EPAC1 antag: -6%; EPAC2 ag: 9%; EPAC1 agonist: 8%

Results for Cc1ccc(C(=O)O)cc1N1C(=O)c2cccc3c([N+](=O)[O-])ccc(c23)C1=O ?
TSHR antagonist: -73*; EPAC2 antagonist: -5%; PTHR1 agonist: -95%; EPAC1 antag: -22%; EPAC2 ag: -1%; EPAC1 agonist: -14%

What do the screens show for `O=C1c2ccccc2C(c2nnnn2Cc2ccccc2)N1CCc1c[nH]c2ccccc12` (stereo not drawn)?
EPAC2 antagonist: 75µM*; PTHR1 agonist: 0%; EPAC1 antag: -15%; EPAC2 ag: 10%; EPAC1 agonist: 8%

Results for Cc1cccc(N(C(=O)Cn2nnc(-c3ccccc3F)n2)C(C(=O)NC(C)(C)C)c2ccncc2)c1 (stereo not drawn) ?
TSHR antagonist: -14; EPAC2 antagonist: 19%; PTHR1 agonist: inactive; EPAC1 antag: -1%; EPAC2 ag: -6%; EPAC1 agonist: -2%

What do the screens show for `N#Cc1c(-c2ccccc2)cc(-c2ccccc2)nc1SCC(O)CS(=O)(=O)Cc1ccc(Cl)cc1` (stereo not drawn)?
PTHR1 agonist: inactive

How did O=C1CCCCCC[C@@H](O)[C@H](O)C[C@H](c2ccccc2)O1 do in these assays?
EPAC2 antagonist: 6%; PTHR1 agonist: 16%; EPAC1 antag: 0%; EPAC2 ag: 2%; EPAC1 agonist: -11%

How did Cc1coc2c1c(C)cc1oc(=O)c(CC(=O)NCC(=O)O)c(C)c12 do in these assays?
TSHR antagonist: -1; EPAC2 antagonist: -2%; PTHR1 agonist: inactive; EPAC1 antag: 1%; EPAC2 ag: 6%; EPAC1 agonist: 13%

How did CC1=CC(C)(C)N2C(=O)C(=Nc3ccc(O)cc3)c3cccc1c32 do in these assays?
TSHR antagonist: -5; EPAC2 antagonist: inconclusive; PTHR1 agonist: -4%; EPAC1 antag: 79µM*; EPAC2 ag: 21%; EPAC1 agonist: 14%

Results for O=C(O)CCSc1nc2ccccc2n1Cc1ccccc1 ?
TSHR antagonist: -117*; EPAC2 antagonist: 2%; PTHR1 agonist: -10%; EPAC1 antag: -9%; EPAC2 ag: 14%; EPAC1 agonist: 13%

Results for O=C(N[C@@H]1CC[C@@H](CCNC(=O)C2CCOCC2)O[C@@H]1CO)c1ccncc1 ?
EPAC2 antagonist: -1%; PTHR1 agonist: inactive; EPAC1 antag: -5%; EPAC2 ag: 3%; EPAC1 agonist: -2%

What do the screens show for `CC(=O)Nc1sc2c(c1-c1nc3ccccc3s1)CCN(C(C)C)C2`?
TSHR antagonist: 7; EPAC2 antagonist: 36%; PTHR1 agonist: -10%; EPAC1 antag: 15%; EPAC2 ag: 63µM*; EPAC1 agonist: 16%

What do the screens show for `Cc1ccc(OCCC(=O)OCC(=O)Nc2cc(C)nn2-c2ccccc2)cc1`?
TSHR antagonist: 2; EPAC2 antagonist: -3%; PTHR1 agonist: -5%; EPAC1 antag: -22%; EPAC2 ag: 1%; EPAC1 agonist: 3%

How did C/C(O)=C(/C#N)c1nc2ccccc2[nH]1 do in these assays?
TSHR antagonist: 6; EPAC2 antagonist: -2%; PTHR1 agonist: inactive; EPAC1 antag: -12%; EPAC2 ag: -1%; EPAC1 agonist: 2%

Results for COc1ccc(C(C(=O)NC(C)(C)C)N(CCO)C(=O)CCC(=O)Nc2cc(C)on2)cc1 (stereo not drawn) ?
TSHR antagonist: 6; EPAC2 antagonist: 8%; PTHR1 agonist: inactive; EPAC1 antag: -8%; EPAC2 ag: -4%; EPAC1 agonist: -3%

How did CCN1C(=O)N(S(=O)(=O)C(F)(F)F)[C@@H](c2ccccc2)C(C(=O)OC)=C1C do in these assays?
TSHR antagonist: -19; EPAC2 antagonist: 32µM*; PTHR1 agonist: -43%; EPAC1 antag: -9%; EPAC2 ag: 3%; EPAC1 agonist: -20%

What do the screens show for `COc1ccc2nc3ccccc3nc2c1NC(=O)c1ccc(Cl)cc1Cl`?
TSHR antagonist: 13; EPAC2 antagonist: 194%; PTHR1 agonist: -8%; EPAC1 antag: 21%; EPAC2 ag: 100µM*; EPAC1 agonist: inconclusive

How did CCCCN(C(=O)CSc1nnc(-c2ccccc2)o1)c1c(N)n(CCC)c(=O)[nH]c1=O do in these assays?
TSHR antagonist: 2; EPAC2 antagonist: 0%; PTHR1 agonist: -56%; EPAC1 antag: 11%; EPAC2 ag: 1%; EPAC1 agonist: 4%
